Assay results published in ChEMBL document CHEMBL3988442, “University of Dundee, Small-Polar-MMV Screening Library” (2021).
For some of these results: Measured potencies and affinities stand elsewhere.

Assays:
Parameters in all cases: scale not given: direction of the effect not stated beside the values
[1] = biological target: Protein translocase subunit SecA (Escherichia coli (strain K12)) (UniProt P10408); test: Assay to Identify E. coli SecA ATPase Inhibitors; type: functional; settings: 30 µM
[2] = biological target: T1, Ubiquitin-activating enzyme e1, putative (Leishmania donovani (strain BPK282A1)) (UniProt E9BSI1); test: Leishmania donovani Ubiquitin Activating Enzyme (LdE1); type: functional; settings: 30 µM
T1 sequence (whole entry): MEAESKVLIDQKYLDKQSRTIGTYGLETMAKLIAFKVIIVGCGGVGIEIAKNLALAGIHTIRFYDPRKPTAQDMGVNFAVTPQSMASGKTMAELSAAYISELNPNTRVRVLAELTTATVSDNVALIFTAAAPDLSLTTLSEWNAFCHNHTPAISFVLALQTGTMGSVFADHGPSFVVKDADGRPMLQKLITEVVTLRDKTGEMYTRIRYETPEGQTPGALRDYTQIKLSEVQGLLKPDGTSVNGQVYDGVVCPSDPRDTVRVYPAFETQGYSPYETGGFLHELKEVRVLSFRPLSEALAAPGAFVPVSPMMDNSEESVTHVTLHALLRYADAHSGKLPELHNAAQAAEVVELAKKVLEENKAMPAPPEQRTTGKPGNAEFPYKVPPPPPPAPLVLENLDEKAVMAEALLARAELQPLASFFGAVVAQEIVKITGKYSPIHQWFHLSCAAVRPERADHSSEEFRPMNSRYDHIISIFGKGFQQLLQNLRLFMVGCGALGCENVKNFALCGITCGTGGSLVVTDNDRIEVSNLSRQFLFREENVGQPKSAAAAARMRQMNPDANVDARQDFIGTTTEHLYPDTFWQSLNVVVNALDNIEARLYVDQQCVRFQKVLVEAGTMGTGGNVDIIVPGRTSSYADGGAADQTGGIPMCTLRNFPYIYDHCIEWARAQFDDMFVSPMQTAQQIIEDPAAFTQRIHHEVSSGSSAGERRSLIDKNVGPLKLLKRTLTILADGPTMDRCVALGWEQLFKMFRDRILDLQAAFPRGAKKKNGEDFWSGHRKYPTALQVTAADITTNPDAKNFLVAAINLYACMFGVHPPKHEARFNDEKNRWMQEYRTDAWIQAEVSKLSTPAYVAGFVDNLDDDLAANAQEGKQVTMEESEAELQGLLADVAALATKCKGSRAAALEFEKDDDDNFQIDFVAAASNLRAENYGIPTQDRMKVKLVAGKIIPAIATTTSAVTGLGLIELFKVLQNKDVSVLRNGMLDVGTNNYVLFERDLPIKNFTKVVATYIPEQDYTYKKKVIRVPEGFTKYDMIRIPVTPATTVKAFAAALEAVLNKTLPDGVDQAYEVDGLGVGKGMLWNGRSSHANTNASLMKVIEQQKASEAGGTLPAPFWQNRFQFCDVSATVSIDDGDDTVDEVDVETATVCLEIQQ

[3] = biological target: AMP-activated protein kinase, AMPK (Homo sapiens) (UniProt P54646+O43741+P54619+Q9UGJ0+Q9Y478+Q13131+Q9UGI9); test: AMP-dependent Kinase enzyme assay. An in vitro enzyme assay that detects ADP turnover that is directly proportional to AMPK activity. This uses naive AMPK that is activated during the assay with MK-8722; type: functional; settings: 30 µM
[4] = biological target: Sialic acid-binding Ig-like lectin 9 (Homo sapiens) (UniProt Q9Y336); test: Hs-Siglec9 ALPHAscreen SOP 20170721; settings: 10 µM
Trypanosoma cruzi = test: Trypanosoma cruzi phosphomannomutase and mannose-1-phosphate guanylyltransferase assay; type: functional; settings: 10 µM
[5] = biological target: T2, Arginase-2, mitochondrial (Homo sapiens) (UniProt P78540); test: in vitro enzyme assay to detect the production of urea directly proportional to the activity of Arginase II; type: functional; settings: 33.3 µM; also: in the data most compounds retested in dose-response had high values
T2 sequence (whole entry): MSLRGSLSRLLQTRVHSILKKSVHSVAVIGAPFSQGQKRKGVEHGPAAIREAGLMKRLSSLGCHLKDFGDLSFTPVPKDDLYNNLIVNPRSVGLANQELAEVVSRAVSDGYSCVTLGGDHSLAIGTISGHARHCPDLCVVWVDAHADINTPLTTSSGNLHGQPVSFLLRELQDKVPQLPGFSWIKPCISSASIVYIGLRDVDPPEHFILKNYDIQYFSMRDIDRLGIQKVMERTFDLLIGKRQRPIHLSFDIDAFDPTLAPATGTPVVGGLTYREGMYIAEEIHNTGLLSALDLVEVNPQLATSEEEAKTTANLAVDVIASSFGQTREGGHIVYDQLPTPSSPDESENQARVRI

[6] = biological target: T3, Proteasome subunit beta (Trypanosoma cruzi) (UniProt O96673); test: Trypanosoma cruzi proteasome chymotrypsin-like activity (TcProtChymo) assay.; also: in the data most compounds retested in dose-response had high values; type: functional; settings: 9.37 µM
T3 sequence (whole entry): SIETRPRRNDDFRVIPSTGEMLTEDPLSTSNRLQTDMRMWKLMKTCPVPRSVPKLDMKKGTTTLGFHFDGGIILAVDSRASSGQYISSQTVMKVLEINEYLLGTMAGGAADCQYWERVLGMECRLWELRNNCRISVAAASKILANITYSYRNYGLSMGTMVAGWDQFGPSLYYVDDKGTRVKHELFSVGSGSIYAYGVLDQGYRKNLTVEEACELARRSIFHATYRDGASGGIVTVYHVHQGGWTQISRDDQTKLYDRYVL

Homo sapiens = species: Homo sapiens; test: To identify inhibition of the IFN signalling (Jak-Stat) pathway via expression of an eGFP reporter gene under the control of an IFN-stimulated response element (ISRE) containing MxA promoter.; type: functional; settings: 30 µM
[7] = biological target: T4, Tyrosyl-tRNA synthetase, putative (Trypanosoma cruzi (strain CL Brener)) (UniProt Q4DSP6); test: Trypanosoma cruzi tyrosyl tRNA synthetase (TcYRS) _High Tyrosine SOP; type: functional; settings: 30 µM; also: in the data most compounds retested in dose-response had high values
T4 sequence (whole entry): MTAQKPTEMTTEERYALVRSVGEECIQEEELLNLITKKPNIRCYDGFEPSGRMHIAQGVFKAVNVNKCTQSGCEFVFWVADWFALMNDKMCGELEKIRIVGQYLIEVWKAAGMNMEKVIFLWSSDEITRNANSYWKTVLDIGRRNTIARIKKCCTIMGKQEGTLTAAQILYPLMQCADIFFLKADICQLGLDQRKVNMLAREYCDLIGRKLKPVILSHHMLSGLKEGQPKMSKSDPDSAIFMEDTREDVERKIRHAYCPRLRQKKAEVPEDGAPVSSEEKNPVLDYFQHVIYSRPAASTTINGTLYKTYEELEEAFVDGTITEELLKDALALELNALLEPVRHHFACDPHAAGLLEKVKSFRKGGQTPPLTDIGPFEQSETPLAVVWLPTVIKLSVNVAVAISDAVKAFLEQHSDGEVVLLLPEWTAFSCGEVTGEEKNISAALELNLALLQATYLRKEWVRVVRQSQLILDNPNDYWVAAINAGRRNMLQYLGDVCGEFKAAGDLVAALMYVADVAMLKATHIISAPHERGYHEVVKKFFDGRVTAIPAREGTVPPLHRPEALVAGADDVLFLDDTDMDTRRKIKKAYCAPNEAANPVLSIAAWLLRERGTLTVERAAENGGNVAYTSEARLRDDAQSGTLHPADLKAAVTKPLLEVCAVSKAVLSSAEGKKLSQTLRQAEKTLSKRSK

[8] = biological target: T4, Tyrosyl-tRNA synthetase, putative (Trypanosoma cruzi (strain CL Brener)); test: Trypanosoma cruzi tyrosyl tRNA synthetase (TcYRS) SOP; type: functional; settings: 30 µM
[9] = biological target: Chromo domain-containing protein 1 (Saccharomyces cerevisiae (strain ATCC 204508 / S288c) (Baker's yeast)) (UniProt P32657); test: ScCHD-1 Enzyme Inhibition Assay; type: functional; settings: 30 µM; also: in the data most compounds retested in dose-response had high values
Chain of Chromo domain-containing protein 1 (Saccharomyces cerevisiae (strain ATCC 204508 / S288c) (Baker's yeast)) (P32657 whole entry, the tested form may be a part): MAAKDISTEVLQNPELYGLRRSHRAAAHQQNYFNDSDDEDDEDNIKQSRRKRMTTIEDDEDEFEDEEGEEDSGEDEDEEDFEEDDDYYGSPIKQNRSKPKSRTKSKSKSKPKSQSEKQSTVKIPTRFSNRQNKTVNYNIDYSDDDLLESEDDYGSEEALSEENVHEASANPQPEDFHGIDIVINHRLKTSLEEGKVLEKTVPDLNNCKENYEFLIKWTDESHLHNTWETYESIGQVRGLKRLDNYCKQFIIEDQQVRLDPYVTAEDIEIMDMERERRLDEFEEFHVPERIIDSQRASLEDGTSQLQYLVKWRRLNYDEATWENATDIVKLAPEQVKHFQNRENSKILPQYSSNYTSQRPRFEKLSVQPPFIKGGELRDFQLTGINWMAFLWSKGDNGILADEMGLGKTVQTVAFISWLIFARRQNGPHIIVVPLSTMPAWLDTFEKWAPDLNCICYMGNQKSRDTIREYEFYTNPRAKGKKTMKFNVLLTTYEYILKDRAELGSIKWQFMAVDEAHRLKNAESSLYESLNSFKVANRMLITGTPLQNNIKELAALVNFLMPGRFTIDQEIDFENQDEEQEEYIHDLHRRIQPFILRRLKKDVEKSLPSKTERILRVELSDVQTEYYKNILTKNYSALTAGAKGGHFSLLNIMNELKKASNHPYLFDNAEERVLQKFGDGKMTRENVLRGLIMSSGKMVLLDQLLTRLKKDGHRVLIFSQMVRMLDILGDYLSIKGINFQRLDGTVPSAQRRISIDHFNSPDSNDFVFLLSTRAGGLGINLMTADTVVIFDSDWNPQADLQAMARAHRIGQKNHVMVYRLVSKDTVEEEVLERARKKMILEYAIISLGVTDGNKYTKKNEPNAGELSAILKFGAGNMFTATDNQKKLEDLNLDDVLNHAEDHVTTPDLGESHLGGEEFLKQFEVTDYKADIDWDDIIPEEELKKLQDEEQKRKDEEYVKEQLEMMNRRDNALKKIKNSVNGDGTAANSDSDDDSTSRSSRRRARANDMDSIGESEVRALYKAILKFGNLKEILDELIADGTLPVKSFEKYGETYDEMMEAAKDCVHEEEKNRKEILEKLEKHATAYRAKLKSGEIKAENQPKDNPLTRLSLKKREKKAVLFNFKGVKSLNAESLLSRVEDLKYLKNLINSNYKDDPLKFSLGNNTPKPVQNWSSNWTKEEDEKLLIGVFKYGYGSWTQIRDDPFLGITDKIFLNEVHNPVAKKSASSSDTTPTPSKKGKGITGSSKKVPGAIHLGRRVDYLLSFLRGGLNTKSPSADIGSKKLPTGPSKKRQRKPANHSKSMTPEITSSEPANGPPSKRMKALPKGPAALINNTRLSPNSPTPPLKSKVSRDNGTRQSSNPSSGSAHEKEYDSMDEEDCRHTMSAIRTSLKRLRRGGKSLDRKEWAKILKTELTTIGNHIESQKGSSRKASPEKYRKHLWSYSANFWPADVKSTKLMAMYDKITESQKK

Chain of Protein translocase subunit SecA (Escherichia coli (strain K12)) (P10408 whole entry): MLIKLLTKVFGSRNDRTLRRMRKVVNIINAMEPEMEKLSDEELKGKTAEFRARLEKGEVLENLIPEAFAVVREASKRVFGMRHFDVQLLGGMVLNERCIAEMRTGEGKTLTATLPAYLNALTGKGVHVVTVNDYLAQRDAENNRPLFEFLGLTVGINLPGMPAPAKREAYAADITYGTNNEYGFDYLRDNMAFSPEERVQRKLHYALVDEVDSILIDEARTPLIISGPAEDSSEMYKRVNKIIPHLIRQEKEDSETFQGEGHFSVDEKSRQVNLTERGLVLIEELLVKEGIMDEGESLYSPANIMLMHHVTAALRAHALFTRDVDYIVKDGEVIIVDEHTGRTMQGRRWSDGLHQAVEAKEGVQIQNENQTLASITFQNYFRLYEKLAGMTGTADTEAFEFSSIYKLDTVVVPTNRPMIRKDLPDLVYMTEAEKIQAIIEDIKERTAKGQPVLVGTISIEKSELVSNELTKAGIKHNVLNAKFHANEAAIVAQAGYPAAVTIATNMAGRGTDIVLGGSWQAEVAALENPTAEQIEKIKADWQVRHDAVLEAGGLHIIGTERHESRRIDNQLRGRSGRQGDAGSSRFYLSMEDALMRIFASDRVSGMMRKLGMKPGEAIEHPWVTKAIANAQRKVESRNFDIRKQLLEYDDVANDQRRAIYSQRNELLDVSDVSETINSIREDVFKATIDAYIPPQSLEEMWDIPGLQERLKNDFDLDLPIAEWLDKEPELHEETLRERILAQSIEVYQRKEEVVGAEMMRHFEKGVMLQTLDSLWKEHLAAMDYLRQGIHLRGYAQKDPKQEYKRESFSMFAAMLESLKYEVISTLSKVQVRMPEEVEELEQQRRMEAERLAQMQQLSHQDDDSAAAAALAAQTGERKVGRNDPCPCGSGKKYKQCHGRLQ
Chain of Sialic acid-binding Ig-like lectin 9 (Homo sapiens) (Q9Y336 whole entry): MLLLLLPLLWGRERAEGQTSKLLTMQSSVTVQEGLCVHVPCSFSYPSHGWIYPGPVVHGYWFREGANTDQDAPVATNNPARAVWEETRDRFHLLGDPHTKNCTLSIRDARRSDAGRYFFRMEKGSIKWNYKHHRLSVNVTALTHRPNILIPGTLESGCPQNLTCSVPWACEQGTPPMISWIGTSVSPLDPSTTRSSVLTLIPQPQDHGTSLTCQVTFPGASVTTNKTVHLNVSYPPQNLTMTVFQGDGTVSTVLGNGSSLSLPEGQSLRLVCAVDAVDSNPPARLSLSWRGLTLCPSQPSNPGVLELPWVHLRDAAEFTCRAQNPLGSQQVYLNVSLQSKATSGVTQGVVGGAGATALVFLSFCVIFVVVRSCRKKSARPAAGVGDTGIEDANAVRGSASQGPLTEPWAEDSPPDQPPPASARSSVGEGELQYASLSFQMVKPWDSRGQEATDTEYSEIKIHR

SMILES	Percent Effect [1] [%]	Percent Effect [2] [%]	Percent Effect [3] [%]	Percent Effect [4] [%]	Percent Effect (Trypanosoma cruzi) [%]	Percent Effect [5] [%]	Percent Effect [6] [%]	Percent Effect (Homo sapiens) [%]	Percent Effect [7] [%]	Percent Effect [8] [%]	Percent Effect [9] [%]
Cc1occc1C(=O)N1CCC[C@]2(C[C@@H](OCc3ccncc3)CO2)C1	0.103	10.7	1.3	1.1	-1.16	-23.5	16.4	-0.395	7.29	22.5	-5.63
Cc1cc(C)cc(-c2ccc(CC3(C(=O)O)CCOCC3)cc2)c1	-8.77	-4.05	12.1	-1.64	-3.95	-3.48	1.25	18	-20.4	-37.7	-2.15
Cc1noc(CN2CCC(c3ccnn3CCO)CC2)n1	-3.55	12.7	-1.18	-2.56	8.59	-0.76	8.76	4.82	6.4	16.5	-6.79
CCN1CCN(S(=O)(=O)c2ncn(C)c2Cl)CC1	-6.34	6.94	-0.0263	3.04	-3.79	1.77	21.4	6.76	1.05	10.3	-1.92
COc1ccc(-c2nnc(SC(C)C(=O)NCC(C)C)[nH]2)c(OC)c1 (stereo not given)	-3.62	10.5	2.87	6.11	1.27	-3.55	13.5	91.3	3.19	18.2	2.44
O=C(c1ccsc1)N1CCCC(c2cc(C(F)(F)F)[nH]n2)C1 (stereo not given)	-8.76	5.26	10.2	-0.389	-4.39	0.719	-2.12	24.2	0.493	3.7	7.08
c1ccc(OC[C@]23COC[C@H]2CN(c2ncccn2)C3)nc1	0.189	8	1.07	5.7	6.37	-59.3	12.7	-4.34	3.12	17.5	-8.1
O=C(CO)N1CCC(c2cncc(-c3cccc(Cl)c3)n2)CC1	-2.26	-2.67	27.8	-7.86	8.27	138	15.9	6.85	11.7	16.7	-5.15
CC(C)N(C)Cc1cnc2n1CCN(CCc1ccccc1)C2	-3.87	5.41	23.2	-2.38	0.586	-2.92	9.04	-8.89	6.93	8.54	0.182
Cc1cnn(CC2CCCN2C(=O)c2ccc3[nH]nnc3c2)c1 (stereo not given)	-1.48	8.86	-1.94	-8.54	2.97	-2.8	17.5	2.88	1.04	10.1	-4.85
CCC(CC)c1cc(CNC(=O)N2CCCC(N(C)C)C2)on1 (stereo not given)	-3.85	8.11	-7.08	17.6	6.55	0.248	12.8	7.88	6.45	13.6	-6.35
FC(F)(F)COCCN1CCN(c2ccc3nncn3n2)CC1	-4.65	10.4	0.707	9.49	4.87	-3.92	2.87	-15.5	5.83	14.6	-6.46
Cc1cnn(CC2CCCCN2C(=O)c2ccc3[nH]nnc3c2)c1 (stereo not given)	-3.72	13	5.5	1.47	-2.25	2.32	14.3	22.2	6.67	9.41	-11.2
CC1CN=C(N2CCN(C(=O)Nc3nc(-c4ccccc4)ns3)CC2)S1 (stereo not given)	-9.42	-5.41	7.75	-5.9	-2.25	-3.23	3.35	38.4	-2.15	-6.17	-0.289
CN(C)c1ccc(C(=O)N2CCN(C(=O)N3CCCCC3)CC2)nn1	-6.05	7.79	4.21	10.5	5.8	-3.92	4.56	3.45	0	7.32	-13.4
O=c1n(CCSCc2ccccc2F)nc2ccccn12	-4.09	7.79	0.704	-1.41	7.15	4	1.7	16.8	0.952	11.8	-29.5
Cc1ccc(Cc2cnc(NC(=O)C3CNC(=O)N3)s2)cc1F (stereo not given)	-2.83	8.86	4.79	5.91	0.308	1.5	16.6	-4.36	-3.12	17.7	-8.88
Cc1c(C2CCCN(C(=O)Cc3ccccn3)C2)n2c(nc1=O)CCC2 (stereo not given)	-4	12.2	4.92	-3.29	-5.53	0.696	15.3	14.5	6.45	6.49	-11.6
CCn1cnnc1CNC(=O)NC(C)C(C)C (stereo not given)	-4.76	13	3.19	7.03	-4.68	0	12.5	22.8	2.91	7.32	-1.46
CCn1cc(CN2CCCC(CO)(CCc3ccccc3)C2)c(C)n1 (stereo not given)	-3.86	8.11	-1.51	28.3	5.18	18.1	12.1	-7.2	0	11.1	-12.5
